Screens as filed in PubChem BioAssay.
Shown is part of a subset that was picked to be rich in hits.
ST2 inh: inhibitors of human ST2 (IL1RL1) binding to IL-33. Q01638. AlphaLISA ST2-Fc/biotin-IL-33 interaction, 1 h. inhibition, % for hits at 17 µM. actives 2.3% (n = 78,000). AID 1259354; in the data active = inhibition above about 30%
Target sequence (Q01638 whole entry, looked up): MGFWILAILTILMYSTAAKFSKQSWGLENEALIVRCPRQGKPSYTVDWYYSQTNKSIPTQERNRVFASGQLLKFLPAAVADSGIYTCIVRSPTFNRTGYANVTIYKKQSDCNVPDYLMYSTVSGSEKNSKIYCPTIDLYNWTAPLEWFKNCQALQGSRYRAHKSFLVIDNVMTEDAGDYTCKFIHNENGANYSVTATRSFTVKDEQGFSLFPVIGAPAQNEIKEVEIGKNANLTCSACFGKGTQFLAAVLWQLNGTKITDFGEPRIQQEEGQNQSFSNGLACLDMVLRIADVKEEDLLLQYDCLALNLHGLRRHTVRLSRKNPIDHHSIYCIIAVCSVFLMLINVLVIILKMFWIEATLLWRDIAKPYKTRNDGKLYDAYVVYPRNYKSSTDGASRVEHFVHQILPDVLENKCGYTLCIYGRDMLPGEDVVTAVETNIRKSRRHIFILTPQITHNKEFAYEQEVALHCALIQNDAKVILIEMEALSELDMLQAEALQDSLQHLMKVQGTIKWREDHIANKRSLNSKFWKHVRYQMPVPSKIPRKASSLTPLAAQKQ
Hits are given with their value; . = inactive; ! = a repeat was not active.

SMILES	ST2 inh
Cc1nc2ccccc2c2oc(C(=O)N3CCN(C)CC3)cc12	.
Brc1ccc(-c2cn3ccccc3n2)s1	.
COc1ccc(C2SCCN2S(=O)(=O)c2cccc(C(F)(F)F)c2)cc1[N+](=O)[O-] (stereo not drawn)	.
CC(=O)Nc1cccc(N(C)C)c1	.
O=C(NC1CCCCCCC1)C1c2ccccc2C(=O)N1CCCN1CCOCC1 (stereo not drawn)	.
COc1ccc(NS(C)(=O)=O)cc1	.
c1cncc(CCn2ccnc2-c2cnc(N3CCOCC3)s2)c1	.
CN1C[C@@H](NC(=O)NC2CCCCC2)C[C@H]1c1nc(-c2ccc3c(c2)OCO3)no1	.
COc1ccc(CNc2ccccc2C(=O)O)cc1	.
O=C(C1CCN(Cc2ccco2)CC1)N1CCOC(Cc2ccccc2)C1 (stereo not drawn)	.
COc1ccc(NCCNc2ccc(OC)cc2)cc1	48%
Cc1nonc1OCC(C)(COc1nonc1C)Nc1ccc([N+](=O)[O-])cc1[N+](=O)[O-]	40%
COc1ccc(N2C(=O)CC(N3CCC(C)CC3)C2=O)cc1 (stereo not drawn)	.
CCc1c(C)sc(NC(=O)CCCn2nc(C)c([N+](=O)[O-])c2C)c1C#N	.
COc1ccc(CN2C(=S)N(c3ccc(OC)cc3)[C@H]3[C@@H]2[C@H]2OC(=O)[C@@H]3C[C@H]2O)cc1	.
O=C(NCCc1ccccc1)c1cccn2c(=O)c3cc4ccccc4cc3nc12	.
CC1CCN(C(=O)Nc2ccccc2)CC1	.
Cc1cccc(-c2nc(S(=O)(=O)c3ccccc3)c(N3CCOCC3)o2)c1	.
Cc1ccc2nc(NC3=NC(C(=O)Nc4ccc(Cl)c(Cl)c4)CC(=O)N3)nc(C)c2c1 (stereo not drawn)	.
COc1ccc(C2CC(c3ccc(Br)cc3)=NN2C(=O)CCCC(=O)O)cc1 (stereo not drawn)	.
Cc1ccc(NC(=O)C2CCN(S(=O)(=O)c3cc4c(cc3C)NC(=O)CO4)CC2)nc1	.
Cc1nn(-c2ccccn2)c2c1C(=O)/C(=C\Nc1ccccc1Cl)CC2	31%
CC1=NN(c2ccc(Cl)c(Cl)c2)C(=O)/C1=C/c1cc([N+](=O)[O-])ccc1O	.
COc1cc(C(=O)Nc2nc(-c3ccccn3)cs2)cc(OC)c1OC	.
Cc1n[nH]c(C)c1CCCN(C)c1cc(N(C)C)ncn1	.
SMILES	ST2 inh
CCn1ncc(NC(=O)Cn2ccc(-c3cc4ccccc4o3)n2)n1	.
CC1CCCC[C@H]2C(=O)C=C[C@H](O)[C@@H]2CC(=O)O1 (stereo partly drawn)	46.0%
CC(=O)Nc1ccc(S(=O)(=O)N2CCC(n3c(Cc4ccccc4)nc4cccnc43)CC2)cc1	.
O=C(Nc1ccc2nc(-c3ccco3)c(-c3ccco3)nc2c1)N1CCOCC1	36.0%
Cc1cccc(-c2cccc(NC(=O)C3CCCN(C(=O)c4cnsn4)C3)c2)c1 (stereo not drawn)	.
CCCCCN1C(=O)C(=O)c2cc(Br)ccc21	46.0%
O=C(C1CCCCC1)N1CCN(Cc2ccc3c(c2)OCO3)CC1	.
COc1ccc(CN2CCCN(CC(=O)Nc3cccc(SC)c3)S2(=O)=O)cc1	.
O=C1NCCN(C(=O)c2ccc(-n3cnnc3)cc2)C1c1ccc(F)cc1 (stereo not drawn)	.
O=C(NCCn1cc(SCC(=O)N2CCc3ccccc32)c2ccccc21)c1ccc(F)cc1	.
O=C1c2ccccc2C(=O)C1c1ccccn1	.
CN(C)CCN(C)[C@H]1[C@@H]2OC[C@@H](O2)[C@@H](NCc2ccc(OC(F)(F)F)cc2)[C@@H]1O	.
CC1CC(C)CN(C(=O)C2c3ccccc3C(=O)N3CCc4ccccc4C23)C1 (stereo not drawn)	.
Cc1ccccc1NC(=O)C1(N(C(=O)Cn2nnnc2N)c2cccc(Cl)c2)CCCCC1	.
Cc1cccc(N2CCN(c3ncnc(N)c3[N+](=O)[O-])CC2C)c1 (stereo not drawn)	.
CN(C)C(=O)C12CC3(C)CC(C)(CC(C)(C3)C1)C2	.
O=[N+]([O-])c1cc(Nc2ccccc2)c(C=Nc2ccccc2)c([N+](=O)[O-])c1	66.0%
O=C(O)c1ccc(NCc2cccs2)cc1	.
OCCN(Cc1ccccc1)Cc1ccccc1	.
c1ccc2c(c1)[nH]c1nc(SCCCN3CCOCC3)nnc12	.
O=C(NCc1n[nH]c2c1CCCCC2)c1ccc(=O)[nH]c1	.
O=C1CCCC2=C1C(c1ccccc1OCc1ccc(C(=O)O)cc1)C1=C(CCCC1=O)O2	.
Cc1ccc(CNS(=O)(=O)c2ccc3c(c2)c(=O)n(C)c(=O)n3C)cc1	.
Cc1ccc(N2CC(NC(=O)Cc3ccc(Cl)cc3)CC2=O)cc1 (stereo not drawn)	.
Cc1cc(OCC(=O)NCc2ccc3c(c2)OCO3)cc(C)c1Br	.
SMILES	ST2 inh
O=S(=O)(NC(c1ccccc1)c1ccccc1)c1cccc2nonc12	.
Cc1cc(S(=O)(=O)N=C2C=CC(=O)c3ccccc32)ccc1Cl	42%
CC(C)CSc1nnc2c(n1)[nH]c1ccccc12	32.0%
O=C1CSC(c2ccccc2)N1c1ccc(Br)cc1 (stereo not drawn)	.
CCCCN(CC)Cc1c(C)[nH]c2ccccc2c1=O	.
O=C(Nc1ccc(S(=O)(=O)Nc2ncccn2)cc1)c1cc2cc([N+](=O)[O-])ccc2s1	.
Cc1ccccc1OCC(=O)N1N=C(c2cccc(Br)c2)CC1(O)C(F)(F)F (stereo not drawn)	.
Cc1ccccc1NCN1C(=O)C2C3C=CC(C3)C2C1=O (stereo not drawn)	.
CN1CCC2(CCN(C(=O)CCN3CCCCCCC3)CC2)C1	.
Cc1oc2ccc(OC(=O)c3cc4ccccc4o3)cc2c1C(=O)OC(C)C	.
Cc1cc(C)c(C(=O)N2CCc3c(cnc(C)c3CNC(=O)/C=C/c3ccccc3)C2)[nH]1	.
COc1ccc(CC2CN(Cc3noc(C4CCCC4)n3)CCO2)cc1 (stereo not drawn)	.
FC(F)(F)C1CN(c2ccc(-c3ccccc3)nn2)CCO1 (stereo not drawn)	96%
O=C1NCC2(CCCN(C(=O)CCNC(=O)c3ccc(F)cc3)C2)O1 (stereo not drawn)	.
CCCCNC(=O)c1cccc(Br)c1	.
CNC(=O)c1ccc(-c2cc(NCCN(C)C)nc3[nH]ccc23)o1	.
O=S(=O)(c1ccccc1)N(Cc1ccccc1)Cc1ccccc1	.
Cc1ccc(-n2c(SCc3ccccc3)nc3c(c2=O)SCC3)cc1	30.0%!
CC(=O)N1N=C(c2ccccc2)CC1c1ccc(Br)cc1 (stereo not drawn)	.
CC1=C[C@@H](CNC(=O)c2ccc(C#N)cc2)[C@H](C(C)C)C[C@H]1CC(=O)NCCN(C)C	31%
CC(C)N1CCN(Cc2cccc3c2oc2ccccc23)CC1CCO (stereo not drawn)	.
O=C1C(=O)N(Cc2ccccc2)c2ccc(Br)cc21	30%
CCCCOC(=O)Nc1ccccc1C(=O)N1CCCCC1	.
O=C(CSc1nc2c(c(=O)n1-c1ccc(Cl)cc1)SCC2)Nc1cccc(F)c1	.
O=C(Cn1c2ccccc2c(=O)c2ccccc21)Nc1ccccc1C(F)(F)F	39%
Cc1cnccc1NCCNC(=O)c1cn(Cc2ccc(F)cc2)nn1	.
Cc1ccc(Nc2cc(C)nc(Nc3ccc(NC(=O)c4ccc(Br)o4)cc3)n2)cc1	.
